Screening results as filed in PubChem BioAssay.
Shown are actives, neighbours in structure and some others; about 4.1% of the full set was active somewhere.
ALR H2O2 inh: human ALR oxidase inhibition via reduced H2O2 | P55789 | purified ALR, DTT oxidation, H2O2 HRP-luminol luminescence | inhibition, % (test concentration not listed) | actives 3.8% (n = 290,000) | AID 485317;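 active = mean replicate inhibition above about 79%, with every replicate also reaching it, limit read from the data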
Target sequence (P55789 whole entry, looked up): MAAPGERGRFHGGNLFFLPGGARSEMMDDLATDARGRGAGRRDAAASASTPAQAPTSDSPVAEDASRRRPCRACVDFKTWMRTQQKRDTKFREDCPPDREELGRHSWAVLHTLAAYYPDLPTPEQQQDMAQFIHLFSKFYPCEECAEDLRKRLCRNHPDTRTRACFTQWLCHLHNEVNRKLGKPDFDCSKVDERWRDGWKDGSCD
NSD2 inh: NSD2 (human) methyltransferase inhibition; actives 0.54% (n = 310,000); inhibition, % at 12.5 µM; NSD2 peptide methylation, AlphaScreen, 120 min; in the data active = inhibition above about 50%
Env fusion inh: HIV envelope-mediated fusion inhibition; inhibition, % at 12.3 µM; HeLa-JRFL Env/CEM21 cell fusion, luciferase; AID 651610; actives 1.1% (n = 360,000);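 active = mean replicate inhibition score of at least 50 and every replicate individually at or above 50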;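 also: 0% = plate neutral controls and 100% = maraviroc near 300 nM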
PglD DTNB: inhibitors of Campylobacter jejuni PglD acetyltransferase; AID 602405; inhibition, % at 12.5 µM; purified PglD enzyme, DTNB colorimetric CoA detection; actives 0.098% (n = 360,000); in the data active = inhibition above about 16%, passing the limit was not always enough
Casp6 inh: inhibitors of human caspase-6; P55212; purified caspase-6, Z-VEID-R110 cleavage fluorescence; inhibition, % at 12.5 µM; actives 0.53% (n = 350,000); AID 686996;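 active = mean inhibition across replicates at least about 35%, with every replicate also reaching that limit, limit read from the data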;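 also: 0% = median of neutral control wells and 100% = no fluorescence left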
F508del corr: correctors of CFTR F508del function in bronchial epithelial cells. actives 0.36% (n = 350,000). activity (quench increase), % at 7.58 µM. AID 720511. CFBE cells, YFP halide quenching; stimulated with forskolin plus potentiator P3; % fluorescence drop versus neutral controls;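 active = mean added fluorescence quench of at least 8% versus neutral control, with both replicates also reaching 8%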;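 also: cells transiently co-express mutant CFTR-F508del with the halide-sensitive YFP; corrector assay measuring rescue of mutant channel to the surface after 24 h compound exposure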
Numbers without * were called inactive; [ ] = dose if it differs, or a comment.

`O=C(Cc1ccc(Cl)cc1)N1CCN(c2ccccc2)CC1` gave ALR H2O2 inh 88*, NSD2 inh -4, Env fusion inh 8, PglD DTNB 0, Casp6 inh 2 and F508del corr -1.
Screening COc1ccc(CNC(=O)c2cccc3c2C(=O)N(Cc2cccnc2)C3)cc1 returned NSD2 inh 0 and PglD DTNB 2.
O=C(O)c1ccc(CSCc2ccco2)cc1 was read as ALR H2O2 inh 97*, NSD2 inh 2, PglD DTNB -4 and Casp6 inh 15.
Cc1ccc(S(=O)(=O)Nc2ccc3c(c2)C(=O)N([C@@H](C)CO)C[C@@H](C)[C@H](CN(C)C(=O)NC2CCCCC2)OCCCC[C@H](C)O3)cc1 was read as Env fusion inh -308[16.7 µM], PglD DTNB -1, Casp6 inh -2 and F508del corr -4.
Screening C[C@H]1CN([C@@H](C)CO)C(=O)c2cc(C#CCN(C)C)cnc2O[C@H]1CN(C)C(=O)c1ccc2c(c1)OCO2 returned Env fusion inh -15[16.7 µM], PglD DTNB -6, Casp6 inh 57* and F508del corr 0.
`COc1ccc(NC(=O)Nc2ccc3c(c2)C(=O)N([C@H](C)CO)C[C@@H](C)[C@@H](CN(C)S(=O)(=O)c2ccc(Cl)cc2)OCCCC[C@H](C)O3)cc1` gave Env fusion inh -22[16.7 µM], PglD DTNB -1, Casp6 inh -4 and F508del corr -2.
C[C@H](CO)N1C[C@H](C)[C@H](CN(C)C)Oc2ccc(NS(=O)(=O)c3ccc(Cl)cc3)cc2CC1=O was read as PglD DTNB 1, Casp6 inh 1 and F508del corr -2.
COc1ccc2cc3cc(C(=O)NCCc4ccc(OC)c(OC)c4)oc3nc2c1 was read as ALR H2O2 inh -6, NSD2 inh -4, Env fusion inh 68* and PglD DTNB 2.
`COC(=O)[C@]1(C)N[C@H](CN(C)S(=O)(=O)c2ccccc2)[C@@H]2C(=O)N(Cc3ccccc3)C(=O)[C@@H]21` gave ALR H2O2 inh 0, Env fusion inh 5, PglD DTNB 1 and F508del corr 0.
Screening C[C@@H]1CN([C@@H](C)CO)S(=O)(=O)c2ccc(-c3ccncc3)cc2O[C@H]1CN(C)C(=O)C1CCC1 returned Env fusion inh -18[16.7 µM] and F508del corr -1.
`O=C(O)c1cccc(S(=O)(=O)Nc2ccc(N3CCCCC3)cc2)c1` gave ALR H2O2 inh 99*, NSD2 inh 4, Env fusion inh -23, PglD DTNB 6, Casp6 inh 9 and F508del corr -1.
`Cc1cccc(C)c1NC(=O)c1nc(S(=O)(=O)Cc2ccccc2)ncc1Cl` gave ALR H2O2 inh 97*, NSD2 inh -4, Env fusion inh -86, PglD DTNB 1 and F508del corr 4.
For COc1ccc(NCc2nnc(SCC(=O)Nc3ccccc3OC)o2)cc1 the results were ALR H2O2 inh 19, NSD2 inh 1, Env fusion inh 6 and PglD DTNB 0.
Screening O=C(CSc1nccn1-c1ccccc1)NCc1ccc(F)cc1 returned ALR H2O2 inh -2, NSD2 inh 0, Env fusion inh -8, PglD DTNB 0, Casp6 inh 0 and F508del corr 2.
For COC(=O)C1=C(C)N(Cc2cccc(C(F)(F)F)c2)C(=NCc2ccc3c(c2)OCO3)NC1c1ccc(Cl)cc1 (stereo not given) the results were Env fusion inh 63*, Casp6 inh 10 and F508del corr -1.
Cc1ccc(CNC(=O)CSc2nccn(-c3ccc(C)c(F)c3)c2=O)cc1 was read as ALR H2O2 inh 98*, NSD2 inh 1, Env fusion inh -4, PglD DTNB -4, Casp6 inh 1 and F508del corr -1.
`CCCCN(C)Cc1c(C)[nH]c2ccc(C)cc2c1=O` gave ALR H2O2 inh 2, NSD2 inh 3, Env fusion inh -24 and PglD DTNB -2.
Screening C[C@@]12C(=O)OC(=O)[C@]1(C)C1CCC2O1 returned ALR H2O2 inh -9, Env fusion inh 105*, PglD DTNB 4, Casp6 inh -9 and F508del corr -5.
O=C(CCN1CCCCC1)N[C@H]1CC[C@H](CCn2cc(-c3ccccc3)nn2)O[C@@H]1CO was read as Env fusion inh 77*[16.7 µM], PglD DTNB -2, Casp6 inh -1 and F508del corr -2.
Screening CN(C)c1ccc(N=Nc2cccc3ccoc23)cc1 returned ALR H2O2 inh 86*, Env fusion inh -68, PglD DTNB 7, Casp6 inh -2 and F508del corr -1.
